From PubChem BioAssay
“And” between values parts separate entries of the source, which are not always exact repeats. Identical values can stand only once. More than one record can exist for a structure, and the calls need not agree. The source made the active and inactive calls.

Experiments:
[1] = system: PRMT1 (protein arginine N-methyltransferase 1); assay: small molecules binding arginine methyltransferase PRMT1 – biochemical, small-molecule microarray, 635 nm fluorescence, primary screen (AID 1088); settings: higher = more signal;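 note: binding of Prmt1 protein to compounds spotted on small-molecule microarray slides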
[2] = growth effects on S. cerevisiae YJM789 – YJM789 clinical isolate, OD600, 24 h, basal, primary screen (AID 1089); settings: higher = more signal, called active from +8 up or from −8 down;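 note: growth of clinical yeast isolate S. cerevisiae YJM 789 seeded 1000 cells per well; test concentration not given here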
[3] = S. pombe growth modifiers, basal conditions – strain 972, OD600, 24 h, no modulator, primary screen (AID 1090);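 note: basal condition with compound alone and no growth modifier present; test concentration not given here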; settings: S. pombe 972 growth, higher = more signal, called active from +8 up or from −8 down
[4] = budding yeast growth modifiers under rapamycin – strain BY4716, OD600, 96 h, primary screen (AID 1091); note: test concentration not given here; settings: S. cerevisiae BY4716 + rapamycin, higher = more signal, called active from +8 up or from −8 down
[5] = target: Torsin-1A-interacting protein 2 (Homo sapiens) (UniProt Q8NFQ8); assay: small molecules binding lysate-expressed LULL1 – cell lysate, human LULL1 lysate, 635/667 nm fluorescence, primary screen (AID 1092); settings: small-molecule microarray, hLULL1 lysate binding, 635 nm fluorescence; higher = more signal;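 note: probe is lysate of COS7 cells overexpressing human LULL1; score merges per-feature 667 nm fluorescence with signal-to-noise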
Chain of Torsin-1A-interacting protein 2 (Homo sapiens) (Q8NFQ8 whole entry, looked up): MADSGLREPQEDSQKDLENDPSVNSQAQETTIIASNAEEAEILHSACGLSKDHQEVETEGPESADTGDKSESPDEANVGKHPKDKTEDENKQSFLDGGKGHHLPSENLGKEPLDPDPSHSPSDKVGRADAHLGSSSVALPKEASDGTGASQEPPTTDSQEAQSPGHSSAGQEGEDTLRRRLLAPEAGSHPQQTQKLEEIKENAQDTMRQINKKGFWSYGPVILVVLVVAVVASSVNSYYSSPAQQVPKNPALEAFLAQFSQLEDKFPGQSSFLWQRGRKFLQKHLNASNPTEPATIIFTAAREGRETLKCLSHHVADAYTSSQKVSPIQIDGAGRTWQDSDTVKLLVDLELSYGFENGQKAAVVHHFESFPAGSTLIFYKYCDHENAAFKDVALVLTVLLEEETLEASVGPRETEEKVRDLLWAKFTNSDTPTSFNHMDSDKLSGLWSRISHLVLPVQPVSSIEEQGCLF

[6] = optical density change of DRC41 E. coli – strain DRC41, OD650, 24 h, E. coli filamentation project, primary screen (AID 1093);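 note: MC1000 strain lacking acrAB efflux and sulA so SOS filamentation is blocked; test concentration not given here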; settings: E. coli DRC41 growth, higher = more signal, called active from +8 up or from −8 down
[7] = probe aLefty2 binding to arrayed compounds – biochemical, biotinylated probe, 635/667 nm fluorescence, primary screen (AID 1094); settings: small-molecule microarray, higher = more signal;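 note: score merges spot fluorescence near 667 nm with spot signal-to-noise ratio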
[8] = system: Noggin (protein binding on small-molecule microarray); assay: small molecules binding Noggin protein – biochemical, 635/667 nm fluorescence, primary screen (AID 1095); settings: 635 nm fluorescence, higher = more signal;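 note: score merges 667 nm feature fluorescence with signal to noise over triplicate slides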
[9] = target: Neurogenic locus notch homolog protein 3 (Homo sapiens) (UniProt Q9UM47); assay: small molecules binding NOTCH3 protein – biochemical, 635/667 nm fluorescence, primary screen (AID 1096); settings: small-molecule microarray, 635 nm fluorescence, higher = more signal
Chain of Neurogenic locus notch homolog protein 3 (Homo sapiens) (Q9UM47 whole entry, looked up): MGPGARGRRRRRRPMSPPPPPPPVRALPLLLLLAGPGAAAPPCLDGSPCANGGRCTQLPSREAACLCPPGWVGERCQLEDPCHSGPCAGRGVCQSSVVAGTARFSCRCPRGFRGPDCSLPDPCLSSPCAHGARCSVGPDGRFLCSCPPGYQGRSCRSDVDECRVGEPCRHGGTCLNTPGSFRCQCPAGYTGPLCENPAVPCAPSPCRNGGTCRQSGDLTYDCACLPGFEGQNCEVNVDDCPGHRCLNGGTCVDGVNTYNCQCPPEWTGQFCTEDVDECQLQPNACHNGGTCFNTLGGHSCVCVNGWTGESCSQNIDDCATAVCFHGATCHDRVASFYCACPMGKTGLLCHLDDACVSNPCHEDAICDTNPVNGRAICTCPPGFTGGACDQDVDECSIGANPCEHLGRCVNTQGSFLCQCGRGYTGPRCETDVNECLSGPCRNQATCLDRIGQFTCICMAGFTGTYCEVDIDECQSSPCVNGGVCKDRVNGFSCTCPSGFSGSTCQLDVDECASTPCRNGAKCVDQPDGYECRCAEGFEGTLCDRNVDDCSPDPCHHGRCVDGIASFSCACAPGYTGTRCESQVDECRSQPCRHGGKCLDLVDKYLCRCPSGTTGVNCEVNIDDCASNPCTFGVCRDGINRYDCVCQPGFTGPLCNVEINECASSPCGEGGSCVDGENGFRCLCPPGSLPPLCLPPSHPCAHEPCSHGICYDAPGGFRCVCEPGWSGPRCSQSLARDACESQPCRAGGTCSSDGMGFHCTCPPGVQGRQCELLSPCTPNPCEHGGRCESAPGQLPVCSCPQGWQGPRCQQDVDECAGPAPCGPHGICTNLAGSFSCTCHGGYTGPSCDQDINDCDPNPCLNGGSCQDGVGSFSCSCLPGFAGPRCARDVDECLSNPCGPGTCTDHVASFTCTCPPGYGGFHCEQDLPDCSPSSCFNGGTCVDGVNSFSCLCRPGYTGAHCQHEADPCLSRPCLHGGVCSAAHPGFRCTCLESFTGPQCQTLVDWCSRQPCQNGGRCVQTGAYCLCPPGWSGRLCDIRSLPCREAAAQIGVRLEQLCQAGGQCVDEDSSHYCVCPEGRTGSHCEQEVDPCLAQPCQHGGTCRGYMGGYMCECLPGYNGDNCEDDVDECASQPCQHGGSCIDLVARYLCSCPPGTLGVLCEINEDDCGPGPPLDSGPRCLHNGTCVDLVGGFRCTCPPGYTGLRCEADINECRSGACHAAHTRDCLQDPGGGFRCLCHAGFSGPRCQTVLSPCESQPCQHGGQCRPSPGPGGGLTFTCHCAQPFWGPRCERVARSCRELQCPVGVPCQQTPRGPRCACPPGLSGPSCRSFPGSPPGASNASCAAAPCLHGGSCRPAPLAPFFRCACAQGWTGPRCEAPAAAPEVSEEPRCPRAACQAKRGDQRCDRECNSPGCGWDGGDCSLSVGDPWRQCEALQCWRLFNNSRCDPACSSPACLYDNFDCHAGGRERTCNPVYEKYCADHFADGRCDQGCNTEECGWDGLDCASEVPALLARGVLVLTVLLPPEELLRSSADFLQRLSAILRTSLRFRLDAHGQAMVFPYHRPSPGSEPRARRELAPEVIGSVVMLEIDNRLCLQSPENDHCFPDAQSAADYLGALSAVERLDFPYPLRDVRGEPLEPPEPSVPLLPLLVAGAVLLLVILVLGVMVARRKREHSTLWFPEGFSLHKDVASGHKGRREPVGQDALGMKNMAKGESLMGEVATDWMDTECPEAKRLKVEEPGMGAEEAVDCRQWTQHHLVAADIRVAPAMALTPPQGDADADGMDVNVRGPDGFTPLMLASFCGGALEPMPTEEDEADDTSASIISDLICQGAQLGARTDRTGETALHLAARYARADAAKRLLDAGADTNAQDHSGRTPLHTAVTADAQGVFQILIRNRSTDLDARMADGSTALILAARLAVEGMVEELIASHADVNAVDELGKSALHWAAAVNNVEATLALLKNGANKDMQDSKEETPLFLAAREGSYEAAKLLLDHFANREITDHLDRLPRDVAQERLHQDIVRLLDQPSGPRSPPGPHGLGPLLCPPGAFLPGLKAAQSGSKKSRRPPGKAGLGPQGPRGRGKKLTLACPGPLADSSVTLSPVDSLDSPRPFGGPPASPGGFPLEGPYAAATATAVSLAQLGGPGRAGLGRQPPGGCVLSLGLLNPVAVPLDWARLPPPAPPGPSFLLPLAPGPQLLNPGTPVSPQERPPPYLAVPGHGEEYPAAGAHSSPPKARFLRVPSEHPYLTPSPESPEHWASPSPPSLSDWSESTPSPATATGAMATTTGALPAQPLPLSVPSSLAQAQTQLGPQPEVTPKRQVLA

[10] = probe aEGFR binding to arrayed compounds – biochemical, biotinylated probe, 635/667 nm fluorescence, primary screen (AID 1097); settings: small-molecule microarray, higher = more signal;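 note: probe is a biotinylated anti-EGFR antibody binding compounds printed on slides; score combines fluorescence near 667 nm and signal to noise of each spot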
[11] = system: Plasmodium falciparum Sir2 (PF13_0152, Sir2A); assay: Plasmodium falciparum Sir2A binding compounds – biochemical, small-molecule microarray, 635 nm fluorescence, primary screen (AID 1098); settings: fluorescence 635 nm, higher = more signal;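 note: score merges spot fluorescence intensity with its signal-to-noise ratio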
[12] = probe aDKK1 binding to arrayed compounds – biochemical, biotinylated probe, 635/667 nm fluorescence, primary screen (AID 1099); settings: small-molecule microarray, higher = more signal;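 note: score merges 667nm spot fluorescence with signal to noise across triplicate slides; reference of the scale not given here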
[13] = probe aCHRDL2 binding to arrayed compounds – biochemical, biotinylated probe, 635/667 nm fluorescence, primary screen (AID 1100); settings: small-molecule microarray, higher = more signal
[14] = change in splice reporter luminescence, either direction, cell-based, HEK293, spliceosome inhibition project, primary screen (AID 1101); settings: HEK293 splicing luciferase reporter, 24 h, higher = more signal, called active from +8 up or from −8 down;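 note: HEK293 cells carrying a splicing-competent luciferase reporter gene; test concentration not given here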
[15] = target: Fibroblast growth factor 10 (Homo sapiens) (UniProt O15520); assay: compounds binding fibroblast growth factor 10 – biochemical, small-molecule microarray, 635 nm fluorescence, primary screen (AID 1102); settings: FGF10 binding, fluorescence 635 nm, higher = more signal
Chain of Fibroblast growth factor 10 (Homo sapiens) (O15520 whole entry, looked up): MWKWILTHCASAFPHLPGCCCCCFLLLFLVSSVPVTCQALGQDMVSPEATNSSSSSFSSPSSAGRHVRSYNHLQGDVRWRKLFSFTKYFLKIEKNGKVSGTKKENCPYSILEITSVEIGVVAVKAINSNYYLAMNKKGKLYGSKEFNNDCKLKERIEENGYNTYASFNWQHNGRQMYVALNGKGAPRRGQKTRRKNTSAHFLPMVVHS

[16] = system: glycogen synthase kinase-3 (GSK3A per assay name; protocol says GSK3B); assay: compounds binding glycogen synthase kinase-3 – biochemical, small-molecule microarray, 635 nm fluorescence, GSK3A, primary screen (AID 1103); settings: fluorescence 635 nm, higher = more signal; note: the record names both GSK3A and GSK3B
[17] = target: Epidermal growth factor receptor (Homo sapiens) (UniProt P00533); assay: compounds binding epidermal growth factor receptor – biochemical, small-molecule microarray, 635 nm fluorescence, primary screen (AID 1104); settings: EGFR binding, higher = more signal;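 note: score merges 667 nm emission intensity with spot signal to noise over triplicate slides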
Chain of Epidermal growth factor receptor (Homo sapiens) (P00533 whole entry, looked up): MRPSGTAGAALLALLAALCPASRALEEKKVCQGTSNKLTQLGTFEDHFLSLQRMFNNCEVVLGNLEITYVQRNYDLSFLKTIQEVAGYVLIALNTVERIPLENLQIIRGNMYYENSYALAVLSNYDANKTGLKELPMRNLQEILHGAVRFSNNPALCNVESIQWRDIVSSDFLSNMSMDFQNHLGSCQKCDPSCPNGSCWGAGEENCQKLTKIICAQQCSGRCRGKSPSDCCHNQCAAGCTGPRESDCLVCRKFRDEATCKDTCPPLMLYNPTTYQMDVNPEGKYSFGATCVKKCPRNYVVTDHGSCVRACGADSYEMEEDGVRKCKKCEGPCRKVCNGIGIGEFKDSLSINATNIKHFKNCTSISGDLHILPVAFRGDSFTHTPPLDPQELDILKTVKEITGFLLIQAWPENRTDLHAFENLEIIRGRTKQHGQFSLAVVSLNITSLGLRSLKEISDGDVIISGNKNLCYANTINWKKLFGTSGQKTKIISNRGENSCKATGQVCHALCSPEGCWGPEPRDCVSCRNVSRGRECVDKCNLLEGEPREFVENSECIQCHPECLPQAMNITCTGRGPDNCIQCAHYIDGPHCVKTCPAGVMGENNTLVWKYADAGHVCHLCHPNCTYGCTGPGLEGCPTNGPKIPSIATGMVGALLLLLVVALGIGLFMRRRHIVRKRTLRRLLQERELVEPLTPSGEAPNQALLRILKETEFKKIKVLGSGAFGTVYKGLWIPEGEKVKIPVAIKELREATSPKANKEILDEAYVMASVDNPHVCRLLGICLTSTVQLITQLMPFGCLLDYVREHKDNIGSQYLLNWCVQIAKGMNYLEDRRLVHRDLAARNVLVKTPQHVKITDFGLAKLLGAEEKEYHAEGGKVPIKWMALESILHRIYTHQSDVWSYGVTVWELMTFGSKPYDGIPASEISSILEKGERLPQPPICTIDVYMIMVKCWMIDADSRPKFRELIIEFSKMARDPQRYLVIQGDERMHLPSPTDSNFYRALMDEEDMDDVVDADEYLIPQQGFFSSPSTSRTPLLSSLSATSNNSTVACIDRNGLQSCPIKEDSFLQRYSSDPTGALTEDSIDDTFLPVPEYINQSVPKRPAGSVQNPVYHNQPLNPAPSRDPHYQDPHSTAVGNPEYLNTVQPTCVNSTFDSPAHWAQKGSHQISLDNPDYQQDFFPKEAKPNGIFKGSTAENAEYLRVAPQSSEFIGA

[18] = target: Follistatin-related protein 3 (Homo sapiens) (UniProt O95633); assay: compounds binding follistatin-related protein 3 – biochemical, small-molecule microarray, 635 nm fluorescence, primary screen (AID 1105); settings: FSTL3 binding, higher = more signal;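 note: score merges emission near 667 nm and signal to noise per printed spot across three slides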
Chain of Follistatin-related protein 3 (Homo sapiens) (O95633 whole entry, looked up): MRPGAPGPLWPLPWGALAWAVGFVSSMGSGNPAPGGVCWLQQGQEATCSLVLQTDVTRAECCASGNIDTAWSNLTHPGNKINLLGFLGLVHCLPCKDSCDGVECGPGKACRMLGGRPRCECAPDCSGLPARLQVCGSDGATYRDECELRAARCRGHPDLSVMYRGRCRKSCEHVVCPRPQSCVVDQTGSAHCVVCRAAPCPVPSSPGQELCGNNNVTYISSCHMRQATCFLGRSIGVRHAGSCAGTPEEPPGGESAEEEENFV

[19] = target: Dickkopf-related protein 1 (Homo sapiens) (UniProt O94907); assay: small molecules binding DKK1 protein – biochemical, small-molecule microarray, 635 nm fluorescence scan, primary screen (AID 1106); settings: higher = more signal;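 note: score merges emission near 667 nm with signal to noise over three replicate slides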
Chain of Dickkopf-related protein 1 (Homo sapiens) (O94907 whole entry, looked up): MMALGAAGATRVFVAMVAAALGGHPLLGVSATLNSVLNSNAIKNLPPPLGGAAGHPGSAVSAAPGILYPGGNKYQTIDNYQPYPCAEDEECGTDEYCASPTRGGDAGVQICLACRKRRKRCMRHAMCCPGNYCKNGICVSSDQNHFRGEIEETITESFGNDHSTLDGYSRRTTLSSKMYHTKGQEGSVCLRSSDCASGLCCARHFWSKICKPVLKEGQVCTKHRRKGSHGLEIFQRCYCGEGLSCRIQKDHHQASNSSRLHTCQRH

[20] = system: Inhibin beta A chain (activin A); assay: small molecules binding activin A – biochemical, small-molecule microarray, 635 nm fluorescence scan, primary screen (AID 1107); settings: INHBA, higher = more signal;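 note: mouse activin A protein probed at 4.33 µg/mL on printed slides; score merges bound-protein fluorescence near 667 nm with spot signal-to-noise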

SMILES	composite z-score [1]	z-score [2]	z-score [3]	z-score [4]	composite z-score [5]	z-score [6]	composite z-score [7]	composite z-score [8]	composite z-score [9]	composite z-score [10]	composite z-score [11]	composite z-score [12]	composite z-score [13]	z-score [14]	composite z-score [15]	composite z-score [16]	composite z-score [17]	composite z-score [18]	composite z-score [19]	composite z-score [20]
CC(CO)N1C(=O)[C@@H]2C3C(=O)OCCC=C[C@H]3OC23C=CCN(Cc2ccccc2)C(=O)[C@@H]13 (stereo not given in full)	-0.477 and -0.385	0.814 (inactive) and -0.448 (inactive)	-0.326 (inactive) and -1.08 (inactive)	1.53 (inactive) and -0.42 (inactive)	1.16 and 0.0845	1.3 (inactive) and 1.67 (inactive)	-0.0216 and -0.0449	-1.05 and -0.529	-0.36 and -0.377	-0.196 and -0.221	1.15 and 0.52	-0.2 and -0.173	0.139 and 0.407	-0.379 (inactive) and -0.024 (inactive)	-0.602 and -0.115	-0.491 and -0.648	-0.91 and -1.81	-0.771 and -1.06	-1.02 and -0.657	1.24 and -0.563
COC(=O)C1=C(C)N(Cc2ccccc2)C2=C(C(C)=O)C[C@@](O)(C(=O)OC)C(=O)N2[C@@H]1c1ccccc1	1.55 and -0.0318	-0.762 (inactive) and -2.05 (inactive)	-0.987 (inactive) and -1.63 (inactive)	-1.32 (inactive) and -0.654 (inactive)	1.68 and 0.258	0.528 (inactive) and 0.524 (inactive)	-0.195 and -0.331	0.364 and 0.0733	0.729 and -0.153	0.0069 and -0.158	1.58 and 0.326	-0.301 and -0.205	-0.764 and -0.229	-0.805 (inactive) and -0.873 (inactive)	0.988 and 0.0571	0.74 and -0.0162	0.381 and 0.348	0.869 and 0.521	0.801 and 0.478	0.522 and 1.28
CCOC(=O)NN=C1C[C@@H](O)[C@@H](O)[C@@H]2[C@@H]3C(=O)N(Cc4ccc5c(c4)OCO5)C(=O)[C@@H]3CC[C@@H]12	0.365	0.282 (inactive)	-0.117 (inactive)	-0.135 (inactive)	2.14	0.234 (inactive)	-0.148	0.0857	-0.209	-0.148	0.0867	-0.0464	-0.331	0.0278 (inactive)	0.0364	0.424	0.231	-0.406	0.0071	-0.134
C[C@@H]1CN2[C@@H](CC[C@@H](C)[C@@H]2c2ccc(Br)cc2)C(=O)O1	-0.477 and -0.0962	0.327 (inactive) and -1.72 (inactive)	0.398 (inactive) and -0.794 (inactive)	1.74 (inactive) and -0.538 (inactive)	-0.625 and 0.0053	0.0454 (inactive) and 0.082 (inactive)	-0.166 and -0.18	0.0137 and 0.546	-0.307 and -0.733	-0.111 and -0.154	-0.638 and -0.597	-0.295 and -0.239	-0.211 and -0.583	-0.142 (inactive) and -1.21 (inactive)	-0.0428 and 0.337	-0.534 and -0.046	0.167 and 0.49	-0.579 and -0.462	0.313 and 0.233	0.502 and 0.45
C=CCN(C(=O)C1N(CCOCCO)C(=O)C2C(C(=O)O)C3C=CC21O3)c1ccc(OC)cc1 (stereo not given)	-0.968 and -2.33	-0.248 (inactive) and -0.0945 (inactive)	-0.188 (inactive) and -0.571 (inactive)	-0.348 (inactive) and -0.662 (inactive)	-0.408 and 1.86	0.612 (inactive) and 1.52 (inactive)	-0.158 and 0.0873	-1.79 and -3.14	-0.59 and -0.715	-0.348 and -0.276	-0.703 and 0.492	0.0448 and 0.214	0.787 and 1.07	0.503 (inactive) and 0.116 (inactive)	-1.53 and -1.43	-0.805 and -0.855	-1.33 and -3.15	-2.58 and -2.06	-1.83 and -2.76	-3.52 and -4.08
COC(=O)[C@H](C)NC(=O)CCC1CC(OC(=O)NCCc2ccc(F)cc2)CC2(CCCC(COC(=O)NCCCN3CCCC3=O)O2)O1 (stereo not given in full)	1.55	-0.432 (inactive)	0.899 (inactive)	0.849 (inactive)	1.64	-0.681 (inactive)	-0.168	0.727	1.03	-0.0505	1.07	-0.0361	0.778	-0.247 (inactive)	1.14	1.28	0.597	1.36	1.44	-0.0362
CCC[C@@H]1C[C@@]1(CCC)[C@@H](NC(=O)c1ccc(-c2ccccc2)cc1)c1cccc(Cl)c1	-0.13 and -0.434	-0.173 (inactive) and 0.948 (inactive)	-12.7 (active) and 1.75 (inactive)	-0.86 (inactive) and 1.18 (inactive)	0.678 and 3.32	-1.33 (inactive) and -0.003 (inactive)	1.07 and 0.266	0.191 and -0.508	-0.585 and 0.419	0.78 and -0.0975	1.21 and 0.366	1.34 and 0.898	1.09 and 1.13	-3.74 (inactive) and -1.69 (inactive)	-0.592 and 0.143	-0.826 and -0.349	-0.346 and 0.0087	-0.46 and -0.339	-0.0916 and -0.455	1.53 and 0.896
